Assay: small molecules boosting NK-mediated OVCAR3 lysis – imaging, primary NK cells, calcein-AM imaging, primary screen (AID 1508625);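 also: compound given to NK cells 16 h before adding targets at 1.5 to 1 ratio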;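 as to z-score: more negative robust z means stronger NK killing of tumor cells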
Details: OVCAR3 lysis by primary NK cells, at 5 µM; z-score: measured here: robust Z-score, single-point normalisation

Row | Compound | corrected activity, negative = more killing | z-score
1 | CCOc1ccc2nc(SCC(=O)NC3CC3)sc2c1 | -5.49% | -1.7
2 | O=C1c2ccccc2C(=O)c2c1cc(F)cc2N1CCCCC1 | -1.34% | -0.401
3 | COc1ccc(CNC(=O)CSc2nc3cc(C(F)(F)F)ccc3s2)cc1 | -4.55% | -2.53
4 | COc1ccccc1CNC(=O)CCS(=O)(=O)Cc1ccccc1C | -4.37% | -1.18
5 | O=C(Cn1ccc([N+](=O)[O-])n1)Nc1ccc(I)cc1 | -4.86% | -1.51
6 | O=C(Cn1cnc2ccccc2c1=O)NCCC(=O)N1CCOCC1 | -5.47% | -1.74
7 | O=c1cc(-c2ccc([N+](=O)[O-])cc2)nc2c(-c3ccc(Cl)cc3)c(Cc3ccccc3)[nH]n12 | -1.76% | -0.911
8 | COc1ccc(-c2ccc3c(N)c(C(=O)Nc4ccc(C(C)=O)cc4)sc3n2)cc1 | -4.48% | -1.34
9 | COc1ccc(Cl)cc1NC(=O)CSc1nc2c([nH]c3ccccc32)c(=O)n1C | -2.37% | -0.59
10 | COc1ccc(Cc2nc3c4c5c(sc4ncn3n2)C(C)(C)NC(C)(C)C5)cc1OC | -2.36% | -1.03
11 | COc1cc(NS(=O)(=O)c2ccc(NC(=O)c3ccc(OC)c(OC)c3)cc2)ncn1 | -3.26% | -1.01
12 | COC(=O)c1ccc(CN2CCN3CCCC3C2C2CCCCC2)cc1 (configuration not stated) | -2.78% | -1.21
13 | C=CCSc1nc(C)c2cc(C)ccc2n1 | -2.18% | -0.675
14 | COC(=O)c1cc(C=O)c(O)c(C=O)c1 | -2.3% | -1.01
15 | CC(=O)CC(O)(c1ccccc1)C(F)(F)F (configuration not stated) | 0.173% | 0.0551
16 | O=C(Oc1ccc(C(=S)N2CCCCC2)cc1)c1ccccc1 | -2.77% | -0.857
